From publication PMC4336329 (PLoS ONE, 2015)
The campaign covered roughly 310,000 compounds. About 14,000 (4.5%) showed an effect of 50% or more. The effect is printed as a negative number. The sample holds strong results, similar compounds and a random draw of the others, so the mix is not that of the screen.

biological target: human ether-à-go-go-related gene (hERG) potassium channel (human, UniProt Q12809); assay: primary screen, population patch clamp on CHO cells stably expressing hERG; higher = less effect of the substance
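Further: peak tail current of the secondary pulse compared with the same well before compound.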

Sequence of human ether-à-go-go-related gene (hERG) potassium channel (Q12809 whole entry, looked up): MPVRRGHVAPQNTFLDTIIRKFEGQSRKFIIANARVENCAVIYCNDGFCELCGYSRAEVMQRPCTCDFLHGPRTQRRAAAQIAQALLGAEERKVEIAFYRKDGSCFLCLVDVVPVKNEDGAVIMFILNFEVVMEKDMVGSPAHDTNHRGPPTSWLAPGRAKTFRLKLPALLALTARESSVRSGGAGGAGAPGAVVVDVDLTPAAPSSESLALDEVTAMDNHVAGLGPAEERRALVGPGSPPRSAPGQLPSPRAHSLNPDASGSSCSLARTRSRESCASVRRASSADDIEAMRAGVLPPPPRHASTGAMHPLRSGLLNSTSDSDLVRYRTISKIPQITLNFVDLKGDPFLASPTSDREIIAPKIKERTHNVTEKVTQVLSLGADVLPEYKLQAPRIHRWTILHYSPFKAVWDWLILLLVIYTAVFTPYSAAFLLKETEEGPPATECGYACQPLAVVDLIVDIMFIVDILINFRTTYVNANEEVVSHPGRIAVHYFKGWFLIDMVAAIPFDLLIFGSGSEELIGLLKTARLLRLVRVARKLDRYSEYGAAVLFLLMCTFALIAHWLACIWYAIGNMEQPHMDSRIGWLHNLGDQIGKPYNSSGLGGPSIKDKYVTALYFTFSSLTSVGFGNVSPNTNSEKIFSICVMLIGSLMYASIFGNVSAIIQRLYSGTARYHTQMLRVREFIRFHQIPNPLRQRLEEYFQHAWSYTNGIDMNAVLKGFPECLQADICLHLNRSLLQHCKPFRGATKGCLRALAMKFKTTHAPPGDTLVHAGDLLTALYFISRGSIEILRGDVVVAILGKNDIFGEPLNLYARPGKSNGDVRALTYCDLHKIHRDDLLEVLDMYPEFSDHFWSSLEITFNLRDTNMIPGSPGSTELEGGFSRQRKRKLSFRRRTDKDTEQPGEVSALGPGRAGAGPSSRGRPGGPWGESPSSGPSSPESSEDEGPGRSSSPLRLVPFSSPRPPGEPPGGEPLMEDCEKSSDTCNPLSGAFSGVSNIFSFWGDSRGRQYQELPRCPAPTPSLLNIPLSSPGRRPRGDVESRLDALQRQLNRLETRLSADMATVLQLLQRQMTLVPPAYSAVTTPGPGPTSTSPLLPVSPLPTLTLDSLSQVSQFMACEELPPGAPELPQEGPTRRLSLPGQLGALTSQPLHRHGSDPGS

| SMILES | hERG current change (%, negative = inhibition) at 10uM [%] |
| --- | --- |
| O=C(CSc1nc(-c2ccco2)cc(C(F)(F)F)n1)N1CCSCC1 | -19.9 |
| CCOC(=O)c1c(-c2ccccc2)oc2ccc(O)c(CN3CCCC3)c12 | -64.3 |
| O=C(c1ccccc1)N(Cc1ccc2c(c1)OCO2)Cc1nc2ccccc2c(=O)[nH]1 | -15.4 |
| COc1ccc(N2CCN(C(=O)C3(S(=O)(=O)c4ccc(C)cc4)CC3)CC2)cc1 | -53.7 |
| CCOc1cc(C(=S)N2CCOCC2)ccc1OS(=O)(=O)c1ccc(Br)cc1 | -1.54 |
| CCOCCN1CCN(c2c(C)c(C)nc3cc(-c4cc(OC)cc(OC)c4)nn23)CC1 | -73.3 |
| COC(=O)c1ccc(Oc2coc3cc(OCc4cnn(-c5ccccc5)c4)ccc3c2=O)cc1 | 7.07 |
| CC(C)n1nc(C(=O)Oc2ccc(Cl)cc2)c2ccccc2c1=O | 5.39 |
| OCC1(Cc2ccc(F)cc2)CCCN(CCCC(F)(F)F)C1 (centres unmarked) | -22.3 |
| CN(C(=O)c1cc([N+](=O)[O-])ccc1N1CCCC1)C1CCCCC1 | 1.07 |
| CN(C)S(=O)(=O)c1cccc(NC(=O)COC(=O)C2CCN(C(=O)c3ccc(F)cc3)CC2)c1 | -50.8 |
| CCN(CC)CCNC(=O)c1cn(C)c2ccc(S(=O)(=O)N(C)C3CCCCC3)cc2c1=O | -42.8 |
| CCc1ccc(-c2cc3c(=O)n(CC(=O)NCCCN4CCN(C)CC4)ncn3n2)cc1 | -4.24 |
| Cl.OC(c1cc(C(F)(F)F)nc2c(C(F)(F)F)cccc12)C1CCCCN1 (centres unmarked) | -12.4 |
| CC1=C(C#N)C(c2ccccc2)C2=C(N1)c1ccccc1C2=O (centres unmarked) | 1.22 |
| O=C(C[n+]1cc(-c2ccc(F)cc2)n2c1CCC2)Nc1nc(-c2ccccc2)cs1.[Cl-] | -11.1 |
| COC(=O)c1cc(Br)ccc1OC(=O)c1cccnc1 | 7.06 |
| COc1cc2ncc(C(=O)c3ccccc3)c(N3CCN(Cc4ccccc4)CC3)c2cc1OC | -12.9 |
| COc1ccc(S(=O)(=O)N2CCCCCC2)cc1C(=O)OCC(=O)NC(C)(C)C | -17.5 |
| CCCCN(c1ccccc1)S(=O)(=O)c1cccc(C(=O)O)c1 | 5.27 |
| O=C(Nc1cccc(-c2nnc(-c3ccccc3)o2)c1)C1CC1 | -19.3 |
| CC(=O)c1cccc(NC(=O)N2CCC(C(=O)c3ccc(F)cc3)CC2)c1 | -28.1 |
| CCOc1ccc(-n2c(COc3ccccc3)nnc2SCC(N)=O)cc1 | -13.8 |
| COCCn1c(SCC(=O)c2ccccc2)nc2ccccc2c1=O | -12.4 |
| O=[N+]([O-])c1cccc(N(CC(O)CN2CCCCC2)S(=O)(=O)c2ccccc2)c1 (centres unmarked) | -43.8 |
| CCCCc1ccc(NC(=O)C(=O)NCCN2CCN(Cc3ccc([N+](=O)[O-])cc3)CC2)cc1 | -66.7 |
| C=CCOc1ccc(/C=C/C(C)=N\O)cc1 | 4.84 |

| SMILES | hERG current change (%, negative = inhibition) at 10uM [%] |
| --- | --- |
| COc1cc2cc(CCCOC(=O)c3ccc(F)cc3)oc(=O)c2cc1OC | -29.5 |
| CCOC(=O)C1(CCOc2ccccc2)CCN(Cc2ccc3c(c2)OCCO3)CC1 | -73.3 |
| COc1ccc(C(=O)/C=C/c2cc(OC)c(O)c(OC)c2)c(F)c1 | -52.3 |
| O=C1NC(=O)C(Cc2ccccc2)(c2cccnc2)N1 (centres unmarked) | 17.7 |
| COc1ccc([N+](=O)[O-])cc1NC(=O)Nc1ccccc1 | 10.3 |
| NC(=O)CCn1c(C(=O)c2ccc(Cl)cc2)c2ccccc2[n+]1[O-] | -23.7 |
| O=C(Nc1ccc(S(=O)(=O)NC2=NCCCCC2)cc1)c1ccco1 | 2.7 |
| C=CCn1c(O)c(N=Nc2ccccc2C)c2ccccc21 | 4.06 |
| CCCC(=O)Nc1ccc(N2CCCCC2)cc1 | -8.42 |
| Cc1ccc(N2C(=O)C(CN3CCOCC3)C2c2ccccc2)cc1 (centres unmarked) | -26.5 |
| COc1cccc(C(=O)Nc2ccccc2C(=O)NC2CC2)c1 | 0.677 |
| O=C(NCCN1CCCCC1)Nc1ccc(Cl)cc1 | -33.7 |
| CC(C)(C)[C@H]1C=C(C(=O)O)O[C@@H](OCCCCO)C1 | 6.41 |
| CN(C)CCCn1c2c(c(SCC(=O)Nc3ccc4c(c3)OCO4)nc1=O)CCCC2 | -39.7 |
| CCCCN1C(N)=NC[C@@H]1C(C)O (some centres unmarked) | 15.9 |
| Cc1nnc(NC(=O)CSc2nc3c(c(=O)n2C)SC(C)C3)s1 (centres unmarked) | 4.1 |
| Cc1nnc(SCC(=O)Nc2cc(S(C)(=O)=O)ccc2Cl)n1Cc1ccccc1 | 6.22 |
| COc1cccc(N2CCN(C(c3ccccn3)c3nnnn3C(C)(C)C)CC2)c1 (centres unmarked) | 1.38 |
| O=C(CSc1nnnn1C1CCCCC1)Nc1cccc(NC(=O)c2ccco2)c1 | -27.8 |
| O=c1cc(CN2CCN(Cc3ccc(F)cc3)C(CCO)C2)[nH]c2ccccc12 (centres unmarked) | -61.2 |
| CC(C)C[C@H]1CN=C(Nc2ccccc2)N1CC1CCC1 | -30.2 |
| O=C(c1ccc(F)cc1)N1CCN(Cc2ccccc2)CC1 | 0.241 |
| Cl.OC(COc1ccc2c(c1)OCO2)CN1CCN(c2ccccc2)CC1 (centres unmarked) | -2.44 |
| CCCC(C)NC(=O)/C=C/c1cccc([N+](=O)[O-])c1 (centres unmarked) | -7.16 |
| CC1(CCC#N)N=C(SCCC#N)N(c2ccccc2)C1=O (centres unmarked) | 2.7 |
| S=C1SCN(Cc2cccnc2)CN1Cc1ccccc1 | -54.7 |
| O=C(CCC(=O)N(CC(=O)NC1CCCC1)Cc1ccccc1Cl)Nc1nccs1 | -16.1 |

| SMILES | hERG current change (%, negative = inhibition) at 10uM [%] |
| --- | --- |
| O=C(COC(=O)c1cc([N+](=O)[O-])ccc1NCCO)c1ccccc1 | -15.9 |
| O=C(CN(Cc1ccccc1)C(=O)CCC(=O)Nc1ccccn1)NCCc1ccccc1 | -52.4 |
| C=C(C)COc1ccc(-c2nc(N)ncc2-c2ccccc2OC)c(O)c1 | -31.6 |
| CCCN1CCC(=O)N([C@H](CSc2ccccc2)CC(C)C)CC1 | -66.4 |
| O=C(CCC1CCN(Cc2ccc(Cl)cc2)CC1)NC1CC1 | -65.9 |
| COc1ccc(CNc2ccc3c(c2)nc(C)n3C)cc1 | -31.9 |
| COc1cccc(Cn2c(=S)[nH]c3ccc(N4CCOCC4)cc3c2=O)c1 | -8.19 |
| C/C(=N\NC(=S)Nc1c(C)cccc1C)c1cc2ccccc2o1 | 15.1 |
| CN(C)CC/C=C1\c2cc(F)ccc2CSc2ccccc21.O=C(O)/C=C\C(=O)O | -35.4 |
| Cc1cc(C(=O)Nc2ccccc2C)c2ccccc2n1 | 14.1 |
| O=C(Nc1ccccc1)/C(=C/c1ccc(F)cc1)NC(=O)c1ccco1 | -2.63 |
| O=S(=O)(c1ccccc1F)N1CCC(c2nc3ccccc3[nH]2)CC1 | -13.3 |
| Cc1ccccc1-c1cccc([C@@H]2C[C@H]3CN(Cc4cccnc4)C(=O)[C@]34CCCN24)c1 | -59 |
| CCOC(=O)c1sc(N(Cc2ccccc2)C(=O)CCl)nc1C | -6.21 |
| CCC1CCc2sc(C(=O)N(C)CC(=O)Nc3ccc(OC)cc3)cc2C1 (centres unmarked) | -18.2 |
| Cc1cccc(NC(=S)N(CCCN2CCOCC2)C(C)c2cc3ccccc3o2)c1C (centres unmarked) | -20.9 |
| COc1ccc(-c2[nH]nc3c2C(c2ccccc2OC(=O)N2CCOCC2)C(C#N)=C(N)O3)cc1 (centres unmarked) | 4.69 |
| CCn1cc(CNC(=O)/C=C/c2ccc([N+](=O)[O-])cc2)c(C)n1 | -33 |
| CC(Oc1cccc(Cl)c1)C(=O)Nc1ccc([N+](=O)[O-])cn1 (centres unmarked) | -62.2 |
| CCN1CCN(c2nc(-c3ccccn3)nc3ccccc23)CC1 | -56.3 |
| O=C(CN1C(=O)COc2ccc(S(=O)(=O)N3CCCC3)cc21)N1CCCC1 | 9.85 |
| Cn1c(-c2cccc(Br)c2)cnc1NCc1cccnc1 | -59.6 |
| C=CCNC(=O)C1CCN(S(=O)(=O)c2ccccc2)CC1 | -2.98 |
| COC(=O)c1cc2c(=O)n3ccccc3nc2n(Cc2cccnc2)c1=N | -64 |
| COc1ccc(C(=O)c2nccc3cc(OC)c(OC)cc23)cc1OC | 6.21 |
| Cc1onc(-c2c(Cl)cccc2Cl)c1NC(=O)NNc1ccccn1 | -11.7 |
